Experimental data taken from paper PMC5540273 (PLoS ONE, 2017).

Each molecule was assayed on PDGFRA. Details: concentration: 1 μM,replicates: in singlicate; n = 1.
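Note: KINOMEscan kinase panel screen.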

Structure (SMILES)	%Inh [%]
CC(C)Nc1cc(-c2ccc3c(N)n[nH]c3c2)nc(N)n1 [GSK2221681]	1
Cc1ccc(-n2nc(C(C)(C)C)cc2NC(=O)Nc2ccc(OCCN3CCOCC3)c3ccccc23)cc1 [GW839464]	0
C[C@@H](Oc1cc(-c2cnn(C3CCNCC3)c2)cnc1N)c1c(Cl)ccc(F)c1Cl	23
Cc1n[nH]c2ccc(-c3cc(OC[C@@H](N)Cc4ccccc4)cnc3-c3ccoc3)cc12.O=C(O)C(F)(F)F.O=C(O)C(F)(F)F [GSK507358]	0
CCN(CC)CCOc1ccc(Nc2ncc3cc(-c4c(Cl)cccc4Cl)c(=O)n(C)c3n2)cc1 [SB-601273]	99.8
Cl.Cl.Nc1nc(-c2ccc3c(N)n[nH]c3c2)cc(N2CCCC(NC(=O)c3ccccc3)C2)n1 (centres unmarked) [GSK2286775]	0
Cc1cc(C(=O)Nc2ccc(Oc3ccc4nc(NC(=O)C5CC5)cn4n3)cc2)nn1-c1ccccc1	97.7
Nc1nc(Nc2ccccc2)cc(-c2ccc3c(N)n[nH]c3c2)n1 [GSK2225749]	4

These molecules were tested on PDGFRB. Details: concentration: 1 μM,replicates: in singlicate; n = 1.

Structure (SMILES)	%Inh [%]
CCn1c(-c2nonc2N)nc2c(C#CC(C)(C)O)nc(OCCN)cc21.Cl.Cl [GSK902056]	4
COc1ccc(C[C@@H](CN)NC(=O)c2cc(Br)c(-c3ccnc4[nH]ccc34)s2)cc1.Cl.Cl [GSK1389063]	96.3
Cc1ccc2c(-c3ccncc3)c(-c3ccc(F)cc3)nn2c1.Cl [GW461484]	8
Cl.Cl.NC[C@H](Cc1ccc(C(F)(F)F)cc1)NC(=O)c1cc(Br)c(-c2ccnc3[nH]ccc23)s1 [GSK1487252]	54
O=C(NCCCN1CCOC1=O)c1cnc(NCc2cc(Cl)ccc2Cl)nc1NC1CCCC1	30
C=CC(=O)Nc1cc2c(Nc3ccc(F)c(Cl)c3)ncnc2cc1OCCCN1CCOCC1 [GW781483]	15
NC(=O)c1cc(-c2ccccc2)cc2c(C3CCNCC3)c[nH]c12 [GSK301362]	67
Cc1occc1-c1nc(N)c(OC[C@@H](N)Cc2c[nH]c3ccccc23)cc1-c1cc2c(C)n[nH]c2cn1 [GSK1660450]	49
C[C@H]1Oc2cc(cnc2N)-c2c(nn(C)c2C#N)CN(C)C(=O)c2ccc(F)cc21	10
CN(C)CC(O)COc1ccc(Nc2nccc(-c3cnn4nc(N5CCOCC5)ccc34)n2)cc1 (centres unmarked) [GW767488]	60
CCN(CC)CCCCNc1ncc2cc(-c3c(Cl)cccc3Cl)c(NC(=O)NC(C)(C)C)nc2n1	100
Cl.Cl.NC[C@H](CC1CCCCC1)NC(=O)c1cc(Br)c(-c2ccnc3[nH]ccc23)s1 [GSK1581427]	75
CN(C)CCOc1ccc(-c2cc(-c3c[nH]nc3-c3ccccn3)ccn2)cc1 [GW835314]	20
CNC(=O)c1ccccc1Sc1ccc2c(/C=C/c3ccccn3)n[nH]c2c1	100
O=C(NCCNc1ccnc(NCc2ccc(F)cc2)n1)c1cc2ccccc2s1 [GSK1379944]	86
Cc1cc2cn[nH]c2cc1-c1cccc2c(N)c(C(N)=O)nnc12	18
CC(C)N1C(=O)Cc2cc(Nc3ncc(C(F)(F)F)c(NCc4cccc(S(C)(=O)=O)c4)n3)ccc21	71
Cl.Oc1cc(-c2nc(-c3ccccc3)[nH]c2-c2ccncc2)ccc1Cl [SB-386023]	11
CC(C)Nc1cc(-c2ccc3c(N)n[nH]c3c2)nc(N)n1 [GSK2221681]	5
Cc1ccc(-n2nc(C(C)(C)C)cc2NC(=O)Nc2ccc(OCCN3CCOCC3)c3ccccc23)cc1 [GW839464]	87
C[C@@H](Oc1cc(-c2cnn(C3CCNCC3)c2)cnc1N)c1c(Cl)ccc(F)c1Cl	0
Cc1n[nH]c2ccc(-c3cc(OC[C@@H](N)Cc4ccccc4)cnc3-c3ccoc3)cc12.O=C(O)C(F)(F)F.O=C(O)C(F)(F)F [GSK507358]	50
CCN(CC)CCOc1ccc(Nc2ncc3cc(-c4c(Cl)cccc4Cl)c(=O)n(C)c3n2)cc1 [SB-601273]	100
Cl.Cl.Nc1nc(-c2ccc3c(N)n[nH]c3c2)cc(N2CCCC(NC(=O)c3ccccc3)C2)n1 (centres unmarked) [GSK2286775]	21
Cc1cc(C(=O)Nc2ccc(Oc3ccc4nc(NC(=O)C5CC5)cn4n3)cc2)nn1-c1ccccc1	100
Nc1nc(Nc2ccccc2)cc(-c2ccc3c(N)n[nH]c3c2)n1 [GSK2225749]	2

What follows are molecules tested on PDPK1. Details: concentration: 1 μM,replicates: in singlicate; n = 1.

Structure (SMILES)	%Inh [%]
CCn1c(-c2nonc2N)nc2c(C#CC(C)(C)O)nc(OCCN)cc21.Cl.Cl [GSK902056]	0
COc1ccc(C[C@@H](CN)NC(=O)c2cc(Br)c(-c3ccnc4[nH]ccc34)s2)cc1.Cl.Cl [GSK1389063]	32
Cc1ccc2c(-c3ccncc3)c(-c3ccc(F)cc3)nn2c1.Cl [GW461484]	0
Cl.Cl.NC[C@H](Cc1ccc(C(F)(F)F)cc1)NC(=O)c1cc(Br)c(-c2ccnc3[nH]ccc23)s1 [GSK1487252]	0
O=C(NCCCN1CCOC1=O)c1cnc(NCc2cc(Cl)ccc2Cl)nc1NC1CCCC1	28
C=CC(=O)Nc1cc2c(Nc3ccc(F)c(Cl)c3)ncnc2cc1OCCCN1CCOCC1 [GW781483]	0
NC(=O)c1cc(-c2ccccc2)cc2c(C3CCNCC3)c[nH]c12 [GSK301362]	0
C[C@@H]1CCN(C(=O)CC#N)C[C@@H]1N(C)c1ncnc2[nH]ccc12	0
Cc1occc1-c1nc(N)c(OC[C@@H](N)Cc2c[nH]c3ccccc23)cc1-c1cc2c(C)n[nH]c2cn1 [GSK1660450]	0
C[C@H]1Oc2cc(cnc2N)-c2c(nn(C)c2C#N)CN(C)C(=O)c2ccc(F)cc21	41
CN(C)CC(O)COc1ccc(Nc2nccc(-c3cnn4nc(N5CCOCC5)ccc34)n2)cc1 (centres unmarked) [GW767488]	0
CCN(CC)CCCCNc1ncc2cc(-c3c(Cl)cccc3Cl)c(NC(=O)NC(C)(C)C)nc2n1	0
Cl.Cl.NC[C@H](CC1CCCCC1)NC(=O)c1cc(Br)c(-c2ccnc3[nH]ccc23)s1 [GSK1581427]	0
CN(C)CCOc1ccc(-c2cc(-c3c[nH]nc3-c3ccccn3)ccn2)cc1 [GW835314]	15
CNC(=O)c1ccccc1Sc1ccc2c(/C=C/c3ccccn3)n[nH]c2c1	0
O=C(NCCNc1ccnc(NCc2ccc(F)cc2)n1)c1cc2ccccc2s1 [GSK1379944]	15
Cc1cc2cn[nH]c2cc1-c1cccc2c(N)c(C(N)=O)nnc12	0
CC(C)N1C(=O)Cc2cc(Nc3ncc(C(F)(F)F)c(NCc4cccc(S(C)(=O)=O)c4)n3)ccc21	0
Cl.Oc1cc(-c2nc(-c3ccccc3)[nH]c2-c2ccncc2)ccc1Cl [SB-386023]	2
Cc1ccc(-n2nc(C(C)(C)C)cc2NC(=O)Nc2ccc(OCCN3CCOCC3)c3ccccc23)cc1 [GW839464]	0
C[C@@H](Oc1cc(-c2cnn(C3CCNCC3)c2)cnc1N)c1c(Cl)ccc(F)c1Cl	14
Cc1n[nH]c2ccc(-c3cc(OC[C@@H](N)Cc4ccccc4)cnc3-c3ccoc3)cc12.O=C(O)C(F)(F)F.O=C(O)C(F)(F)F [GSK507358]	0
CCN(CC)CCOc1ccc(Nc2ncc3cc(-c4c(Cl)cccc4Cl)c(=O)n(C)c3n2)cc1 [SB-601273]	0
Cl.Cl.Nc1nc(-c2ccc3c(N)n[nH]c3c2)cc(N2CCCC(NC(=O)c3ccccc3)C2)n1 (centres unmarked) [GSK2286775]	85
Cc1cc(C(=O)Nc2ccc(Oc3ccc4nc(NC(=O)C5CC5)cn4n3)cc2)nn1-c1ccccc1	8
